Data on 13 compounds can be found in the supplement of paper PMC6089552.

This assay relates to A673/TR/shEF. Nature of the assay: cell viability (LOESS-normalised, relative to median of negative controls) (log2 ratio); higher = more viable cells (less compound effect), active = hit call of the paper (over 3 MAD below the median). The note with it: treatment time: 72 h. A digest of the protocol:
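For three days, A673/TR/shEF Ewing sarcoma cells in 384-well plates (1,500 per well) were treated with library compounds at two or more concentrations or with DMSO controls, after doxycycline had been added or withheld 24 h beforehand to induce EWS-FLI1 shRNA knockdown. Viability was read by CellTiter-Glo luminescence on an Envision reader. The data were LOESS-corrected per plate, divided by the median of negative controls and log2-transformed.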

Where [1] appears, read: 0.25 µM, library screen: screen1, EWS-FLI1 expression: high (no doxycycline).
Setting [2] is: 0.25 µM, library screen: screen1, EWS-FLI1 expression: low (doxycycline-induced shRNA knockdown).
The mark [3] stands for this setting: 2.5 µM, library screen: screen1, EWS-FLI1 expression: high (no doxycycline).
Where [4] appears, read: 2.5 µM, library screen: screen1, EWS-FLI1 expression: low (doxycycline-induced shRNA knockdown).
Setting [5] is: 0.25 µM, library screen: screen2, EWS-FLI1 expression: high (no doxycycline).
Where [6] appears, read: 0.25 µM, library screen: screen2, EWS-FLI1 expression: low (doxycycline-induced shRNA knockdown).
The mark [7] stands for this setting: 2.5 µM, library screen: screen2, EWS-FLI1 expression: high (no doxycycline).
The mark [8] stands for this setting: 2.5 µM, library screen: screen2, EWS-FLI1 expression: low (doxycycline-induced shRNA knockdown).
The mark [9] stands for this setting: 0.025 µM, library screen: screen2, EWS-FLI1 expression: high (no doxycycline).
The mark [10] stands for this setting: 0.025 µM, library screen: screen2, EWS-FLI1 expression: low (doxycycline-induced shRNA knockdown).
The mark [11] stands for this setting: 0.103 µM, library screen: screen3, EWS-FLI1 expression: high (no doxycycline).
The mark [12] stands for this setting: 0.103 µM, library screen: screen3, EWS-FLI1 expression: low (doxycycline-induced shRNA knockdown).
[13] abbreviates: 0.308 µM, library screen: screen3, EWS-FLI1 expression: high (no doxycycline).
The mark [14] stands for this setting: 0.308 µM, library screen: screen3, EWS-FLI1 expression: low (doxycycline-induced shRNA knockdown).
Setting [15] is: 0.926 µM, library screen: screen3, EWS-FLI1 expression: high (no doxycycline).
The mark [16] stands for this setting: 0.926 µM, library screen: screen3, EWS-FLI1 expression: low (doxycycline-induced shRNA knockdown).
Setting [17] is: 2.8 µM, library screen: screen3, EWS-FLI1 expression: high (no doxycycline).
The mark [18] stands for this setting: 2.8 µM, library screen: screen3, EWS-FLI1 expression: low (doxycycline-induced shRNA knockdown).
[19] abbreviates: 8.3 µM, library screen: screen3, EWS-FLI1 expression: high (no doxycycline).
Setting [20] is: 8.3 µM, library screen: screen3, EWS-FLI1 expression: low (doxycycline-induced shRNA knockdown).
[21] abbreviates: 25 µM, library screen: screen2, EWS-FLI1 expression: high (no doxycycline).
[22] abbreviates: 25 µM, library screen: screen2, EWS-FLI1 expression: low (doxycycline-induced shRNA knockdown).
The mark [23] stands for this setting: 25 µM, library screen: screen3, EWS-FLI1 expression: high (no doxycycline).
[24] abbreviates: 25 µM, library screen: screen3, EWS-FLI1 expression: low (doxycycline-induced shRNA knockdown).

Several values for one entry are separate records, joined by “and”; a condition that tells them apart may be missing. Equal values may be shown once. In all, about 3,200 compounds went through this assay and about 300 (9.4%) showed activity. The sample holds actives, similar compounds and a random draw of the others, so the mix is not that of the screen. A number with no mark means an inactive call.

Consider `NCCCC(N)CC(=O)NCC1NC(=O)C(CO)NC(=O)C(N)CNC(=O)C(C2CCN=C(N)N2)NC(=O)/C(=C/NC(N)=O)NC1=O` (stereo not drawn), for which the “cell viability (log2)” value under setting [1] is 0.0914, the “cell viability (log2)” value under setting [2] was 0.117, the “cell viability (log2)” value under setting [3] is 0.124 and the “cell viability (log2)” value under setting [4] is 0.0772.
The like results for `CC1=C(C(=O)OCCOc2ccccc2)C(c2coc3ccccc3c2=O)C2=C(CCCC2=O)N1` (stereo not drawn) were, in that order, 0.0678, -0.0908, 0.0965 and 0.143.
Turning to `COc1cc2nc(N3CCN(C(=O)C4=C[C@H]5C=C[C@@H]4CC5)CC3)nc(N)c2cc1OC`, the “cell viability (log2)” value is, setting by setting: under setting [5], 0.165; under setting [6], 0.0668; under setting [7], 0.132; under setting [8], 0.0728.
Consider `NCCCCC(N)C(=O)NC(Cc1c[nH]c2ccccc12)C(=O)NC(CCCCN)C(=O)O` (stereo not drawn), for which the “cell viability (log2)” value runs as follows: under setting [1], 0.0147; under setting [2], 0.0512; under setting [3], 0.141; under setting [4], 0.0544.
In the case of `COC(=O)c1c(OC)cc2c(c1C)Oc1c(Cl)c(OC(C)=O)c(Cl)c(C)c1C(=O)O2`, the “cell viability (log2)” value reads like this: under setting [1], 0.0846; under setting [2], 0.126; under setting [3], 0.0897; under setting [4], 0.152.
Turning to `COC(=O)C1=C(C)N=c2sc(=Cc3cccnc3)c(=O)n2C1c1ccccc1` (stereo not drawn), the “cell viability (log2)” value under setting [1] was 0.123, the “cell viability (log2)” value under setting [2] was 0.0677, the “cell viability (log2)” value under setting [3] is 0.0796 and the “cell viability (log2)” value under setting [4] is 0.107.
The like results for `O=c1nc[nH]c2nc[nH]c12` were, in that order, 0.00725, -0.0191, 0.152 and 0.0891.
On to `Nc1nc(=S)c2[nH]cnc2[nH]1`, for which the “cell viability (log2)” value is 0.0835 under setting [9]; 0.0155 under setting [10]; 0.132 under setting [11]; 0.0451 under setting [12]; 0.0575 under setting [1]; 0.137 under setting [2]. The “cell viability (log2)” value by setting is: under setting [5], 0.0679; under setting [6], 0.0691; under setting [13], 0.156; under setting [14], 0.137; under setting [15], 0.118; under setting [16], 0.102. For the same compound, the “cell viability (log2)” value was -0.318 (active) under setting [3]; 0.0456 under setting [4]; -0.33 (active) under setting [7]; -0.0263 under setting [8]; 0.0258 under setting [17]; 0.111 under setting [18]. For the same compound, the “cell viability (log2)” value was -0.323 (active) under setting [19]; 0.0181 under setting [20]; -0.96 (active) under setting [21]; -0.163 (active) under setting [22]; -0.834 (active) under setting [23]; 0.027 under setting [24].
In the case of `S=c1nc[nH]c2nc[nH]c12`, the “cell viability (log2)” value was 0.182 under setting [9]; 0.0993 under setting [10]; 0.0192 under setting [11]; 0.0459 under setting [12]; -0.0045 under setting [1]; -0.00406 under setting [2]. Further, the “cell viability (log2)” value under setting [5] is 0.161; the “cell viability (log2)” value under setting [6] is 0.00291; the “cell viability (log2)” value under setting [13] is 0.144; the “cell viability (log2)” value under setting [14] is 0.158; the “cell viability (log2)” value under setting [15] was 0.0964; the “cell viability (log2)” value under setting [16] was 0.0595. Besides, the “cell viability (log2)” value under setting [3] was -0.186 (active); the “cell viability (log2)” value under setting [4] was 0.0219; the “cell viability (log2)” value under setting [7] is -0.00564; the “cell viability (log2)” value under setting [8] was 0.0787; the “cell viability (log2)” value under setting [17] is 0.036; the “cell viability (log2)” value under setting [18] is 0.0694. The “cell viability (log2)” value reads like this: under setting [19], -0.147; under setting [20], 0.036; under setting [21], -0.312 (active); under setting [22], 0.0432; under setting [23], -0.314 (active); under setting [24], 0.056.
In the case of `O=C(/C=C/c1ccc(-c2cccc(Cl)c2)o1)c1ccco1`, the “cell viability (log2)” value reads like this: under setting [1], 0.127; under setting [2], 0.15; under setting [3], 0.147; under setting [4], 0.194.
Turning to `Cn1c(=O)c2[nH]cnc2n(C)c1=O`, the “cell viability (log2)” value is, setting by setting: under setting [11], 0.139; under setting [12], 0.0982; under setting [1], 0.0899; under setting [2], 0.0721; under setting [5], 0.105 and -0.0181; under setting [6], 0.0369 and 0.0406. For the same compound, the “cell viability (log2)” value runs as follows: under setting [13], 0.11; under setting [14], 0.14; under setting [15], 0.146; under setting [16], 0.0819; under setting [3], 0.127; under setting [4], 0.0623. The “cell viability (log2)” value under setting [7] was 0.259 and 0.0738; the “cell viability (log2)” value under setting [8] was 0.0969 and 0.00951; the “cell viability (log2)” value under setting [17] was 0.155; the “cell viability (log2)” value under setting [18] was 0.129; the “cell viability (log2)” value under setting [19] is 0.11; the “cell viability (log2)” value under setting [20] was 0.0762. The “cell viability (log2)” value runs as follows: under setting [23], 0.117; under setting [24], 0.0984.
As to `Cn1c(=O)[nH]c2nc[nH]c2c1=O`, the “cell viability (log2)” value was 0.0262 under setting [1], 0.135 under setting [2], 0.103 under setting [3] and 0.0812 under setting [4].
`COc1cc2ccc(=O)oc2c(OC)c1OC`: the “cell viability (log2)” value is, setting by setting: under setting [1], 0.24; under setting [2], 0.119; under setting [3], 0.156; under setting [4], 0.115.
